Bioassay records as filed in PubChem.
RGS4-Gao reg: modulators of RGS4 binding to Galphao, primary screen, biochemical, multiplexed bead flow cytometry; 220,000 tested, 0.33% active; AID 1415, 2008; actives lie on both sides; binding response (% of control), % at 10 µM; in the data active = binding response below about 49% or above about 150%; inactive = in between;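 note: fluorescent Galphao activated with aluminum fluoride binding bead-coupled RGS4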
Target sequence (P09471 whole entry, looked up): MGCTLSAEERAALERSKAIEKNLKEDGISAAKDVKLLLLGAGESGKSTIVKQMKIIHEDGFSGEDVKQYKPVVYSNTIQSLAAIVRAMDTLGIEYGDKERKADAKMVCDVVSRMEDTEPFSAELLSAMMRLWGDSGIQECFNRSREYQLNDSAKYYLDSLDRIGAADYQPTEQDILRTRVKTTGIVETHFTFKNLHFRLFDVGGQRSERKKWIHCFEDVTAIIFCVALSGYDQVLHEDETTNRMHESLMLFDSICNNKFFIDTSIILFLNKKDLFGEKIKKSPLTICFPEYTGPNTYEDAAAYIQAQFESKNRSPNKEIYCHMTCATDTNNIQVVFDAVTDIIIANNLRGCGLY
GSH bead fluor: compound fluorescence on glutathione beads, profiling panel, artefact control, biophysical, 488/530 nm, flow cytometry. GSH beads flow cytometry, compound fluorescence 488/530 nm; hits give high values. fluorescence (KMESF) at 10 µM. 190,000 tested, 0.25% active; in the data active = fluorescence above about 89;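 note: glutathione beads carrying GST-tagged Bcl family fusion proteins plus one bare bead set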
RGS16-Gao: modulators of RGS16 binding to Galphao, primary screen, biochemical, human proteins, multiplexed bead flow cytometry; binding response (% of control), % at 10 µM; bead-based flow cytometry RGS16-Galphao binding, fluorescence; actives lie on both sides; 220,000 tested, 0.38% active; Regulator of G-protein signaling 16 (Homo sapiens) + Guanine nucleotide-binding protein …;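 note: Galphao activated by GDP with aluminum fluoride before binding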
RGS8-Gao reg: RGS8-Galphao binding modulators, primary screen, biochemical, multiplexed bead flow cytometry; Guanine nucleotide-binding protein G(o) subunit alpha (Homo sapiens), P09471; actives lie on both sides; response (percent of control binding), % at 10 µM; 220,000 tested, 0.34% active; in the data active = response below about 60% or above about 140%; inactive = in between;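 note: Galphao activated as the GDP aluminium fluoride complex binding bead-coupled RGS8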
Avidin fluor: green autofluorescence of compounds with avidin beads – biophysical, 488/530 nm, flow cytometry, artefact control, profiling panel; 220,000 tested, 0.38% active; AID 1775, 2009; compound fluorescence 488/530 nm; hits give high values; fluorescence (KMESF) at 10 µM; in the data active = fluorescence above about 47
RGS7-Gao: RGS7-Galphao binding modulators, primary screen, biochemical, multiplexed bead flow cytometry; binding response (% of control), % at 10 µM; actives lie on both sides; 220,000 tested, 0.35% active; AID 1439, 2008; Guanine nucleotide-binding protein G(o) subunit alpha (Homo sapiens), P09471; in the data active = binding response below about 49% or above about 150%; inconclusive = no clear call, values can overlap the other calls; inactive = in between;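 note: fluorescent Galphao held in activated GDP-AlF4 state binding bead-coupled RGS7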
RGS4-Gao HTS: modulators of RGS–Galpha-o binding, primary screen, biochemical, multiplexed beads, flow cytometry, RGS4/7/8/16/19; shares compounds with RGS16-Gao; multiplexed bead flow cytometry; RGS4–Galpha-o binding response, % at 10 µM; 1,600 tested, 99% active;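 note: fluorescently labeled Galpha-o bound to GDP with aluminium fluoride binding biotinylated RGS beads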
Avidin counter: disruption of biotin probe capture by avidin, counter-screen for RGS protein interaction modulators, biochemical, flow cytometry, bead-based. shares compounds with RGS16-Gao. streptavidin beads, fluorescein-biotin binding. inhibition, % at 10 µM. 1,700 tested, under 10 active;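 active = inhibition above 50%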;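 note: median green fluorescence of gated singlet beads compared with DMSO control wells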
RGS8-Gao single: RGS8-Galphao binding modulators, confirmation, biochemical, multiplexed bead flow cytometry, single concentration; shares compounds with RGS16-Gao; bead-based flow cytometry RGS8-Galphao binding, fluorescence; actives lie on both sides; binding response (% of control), % at 10 µM; 1,700 tested, 3% active; AID 1836, 2009; in the data active = binding response below about 72% or above about 130%; inactive = in between;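 note: Galphao activated as GDP AlF4 complex before binding bead RGS8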
RGS7-Gao single: RGS7-Galphao binding modulators, confirmation, biochemical, multiplexed bead flow cytometry, single concentration; response (percent of control binding), % at 10 µM; 1,700 tested, 7.8% active; AID 1837, 2009; shares compounds with RGS16-Gao; bead-based flow cytometry RGS7-Galphao binding; actives lie on both sides; in the data active = response below about 75% or above about 130%; inactive = in between;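 note: fluorescent Galphao activated with GDP and aluminum fluoride binding bead-coupled RGS7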
RGS16-Gao single: modulators of RGS16-Galphao protein binding, confirmation, biochemical, single concentration, multiplexed bead flow cytometry | response (% of control binding), % at 10 µM | bead-based flow cytometry; actives lie on both sides | shares compounds with RGS16-Gao | 1,700 tested, 4% active; in the data active = response below about 74% or above about 130%; inactive = in between;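 note: Galphao activated as the GDP aluminium fluoride complex binding bead-coupled RGS16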
RGS4-Gao single: modulators of RGS4-Galphao protein binding, confirmation, biochemical, single concentration, multiplexed bead flow cytometry. shares compounds with RGS16-Gao. actives lie on both sides. binding response (% of control), % at 10 µM. 1,700 tested, 4% active. AID 1840, 2009; in the data active = binding response below about 74% or above about 130%; inactive = in between
RGS19-Gao conf: regulators of RGS19-Galphao binding, confirmation, biochemical, single point, multiplexed bead flow cytometry | AID 1841, 2009 | response (percent of control binding), % at 10 µM | shares compounds with RGS16-Gao | bead-based flow cytometry RGS19-Galphao binding; actives lie on both sides | 1,700 tested, 5% active; in the data active = response below about 50% or above about 160%; inactive = in between
Target sequence (P09471 whole entry, looked up): as above
Target sequence (P49795 whole entry, looked up): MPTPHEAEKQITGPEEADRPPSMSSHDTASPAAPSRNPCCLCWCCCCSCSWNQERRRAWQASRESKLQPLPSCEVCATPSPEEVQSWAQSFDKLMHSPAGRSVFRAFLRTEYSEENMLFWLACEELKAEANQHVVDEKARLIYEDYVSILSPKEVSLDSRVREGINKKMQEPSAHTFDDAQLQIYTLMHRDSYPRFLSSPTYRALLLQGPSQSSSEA
Hits are given with their value; . = inactive; ? = inconclusive; / = no result shown; ! = not confirmed by another sample; [ ] = remark or other dose. An excerpt weighted towards active compounds, which were near 1.2% of everything screened. Unless noted, the rule behind the calls is not given here.

SMILES	RGS4-Gao reg	GSH bead fluor	RGS16-Gao	RGS8-Gao reg	Avidin fluor	RGS7-Gao	RGS4-Gao HTS	Avidin counter	RGS8-Gao single	RGS7-Gao single	RGS16-Gao single	RGS4-Gao single	RGS19-Gao conf
CC(C)CCNC(=O)NC(=O)COC(=O)c1cc(S(=O)(=O)N2CCOCC2)ccc1N1CCCCC1	25	.	16	12	.	13	/	.	.	.	.	.	.
c1ccc2c(C3=NNC(=NC4CCCCC4)SC3)c[nH]c2c1	.	.	5.2	.	.	.	96.0	.	.	.	.	.	.
Cc1ccc(NC(=O)CN(Cc2ccccc2)S(C)(=O)=O)cc1C	.	.	.	.	.	.	/	/	/	/	/	/	/
CCOc1ccc(C(=O)/C=C/c2ccc(SC)cc2)cc1	.	.	.	.	.	.	/	/	/	/	/	/	/
CC(=O)Nc1ccc(Cc2nc3c([nH]2)c(=O)n(C)c(=O)n3C)cc1	-0.7	/	1.1	20	.	?	/	.	.	.	.	.	.
COc1ccccc1OCCOCCOc1ccc(C)cc1[N+](=O)[O-]	.	.	294.6[activator]	.	.	.	116.2	.	.	.	.	.	.
Cc1cc(=O)oc2c(CN(CC(C)C)CC(C)C)c(O)ccc12	.	.	.	143.6[activator]	.	.	119.4	.	.	.	.	.	.
CCN(CC)CC(C)CNC(=O)CC(C(=O)N1CCc2ccccc21)n1ccnc1 (stereo unspecified)	.	.	.	.	.	.	/	/	/	/	/	/	/
Cc1c2c(nc3ccccc13)CCC(C)C2 (stereo unspecified)	.	.	.	.	.	?	/	/	/	/	/	/	/
CC(=O)OCC1OC(OC(C)=O)C(NC(=O)c2cccnc2)C(OC(C)=O)C1OC(C)=O (stereo unspecified)	.	.	.	.	.	.	/	/	/	/	/	/	/
O=S(=O)(N/N=C/c1ccccc1F)c1ccccc1	22.3	.	11.2	14.0	.	?	/	.	.	.	.	.	.
CC(=O)NC(Cc1c[nH]c2ccccc12)C(=O)OCC(=O)Nc1cc(C)on1 (stereo unspecified)	.	.	.	21.3	227	.	72.4	.	.	.	.	.	.
COC(=O)c1sc(-c2cccs2)cc1N	173[activator]	/	.	.	50	?	/	.	.	.	.	.	.
CCCS(=O)(=O)Nc1ccc(-c2ccc3nnc(C)n3n2)cc1	.	.	.	.	.	.	/	/	/	/	/	/	/
CCn1c(SCC(=O)OCc2ccccc2)nc2c1c(=O)n(C)c(=O)n2C	.	.	.	.	.	.	/	/	/	/	/	/	/
O=C(NCC1CCS(=O)(=O)C1)Oc1ccccc1 (stereo unspecified)	.	.	291.3[activator]	.	.	.	108.5	.	.	.	.	.	.
O=C(O)C1CCCN1S(=O)(=O)c1ccc2[nH]c(=O)c(=O)[nH]c2c1 (stereo unspecified)	157.6[activator]	.	.	.	.	.	/	.	.	.	.	.	.
CC(NC(=O)c1cc(S(=O)(=O)N(C)C)ccc1N1CCCC1)C1CC2CCC1C2 (stereo unspecified)	.	.	.	.	.	.	/	/	/	/	/	/	/
COCCCNC(=O)Cn1cc2c(n1)CCCCC2	.	.	.	.	.	.	/	/	/	/	/	/	/
CCOc1ccc(C2NC(=O)NC(C)=C2C(=O)OC)cc1C (stereo unspecified)	/	.	/	/	/	/	/	.	.	.	.	.	.
CCn1c(SCC(=O)N2CCCC(C)C2)nnc1-c1ccc(S(=O)(=O)N2CCN(C)CC2)cc1 (stereo unspecified)	/	.	/	/	/	/	/	.	.	.	.	.	.
CCOc1ccc(S(=O)(=O)N/N=C(\C)C2CCCCC2)cc1	.	.	14	.	.	.	101	.	.	.	.	.	.
O=C(CNC(=O)/C(=C\c1ccc(F)cc1)NC(=O)c1ccccc1)OCc1ccccc1	.	.	.	.	199	172.4[activator]	124.5	/	/	/	/	/	/
CCOC(=O)c1ccc(NC2OC(=O)c3ccccc32)cc1 (stereo unspecified)	/	.	/	/	/	/	/	.	.	.	.	.	.
Cc1ccc2[nH]c3c(c2c1)CC/C(=C/c1ccccc1)C3=O	.	.	.	.	194	214.3[activator]	113.3	.	.	.	.	.	.
SMILES	RGS4-Gao reg	GSH bead fluor	RGS16-Gao	RGS8-Gao reg	Avidin fluor	RGS7-Gao	RGS4-Gao HTS	Avidin counter	RGS8-Gao single	RGS7-Gao single	RGS16-Gao single	RGS4-Gao single	RGS19-Gao conf
Cc1ccc([N+](=O)[O-])cc1N/C=C1\CCc2ccccc2C1=O	.	.	.	.	.	.	/	/	/	/	/	/	/
CC(C)[C@H](NC(=O)[C@@H]1Cc2ccccc2CN1C(=O)OC(C)(C)C)C(=O)NCC1CCC(C(=O)O)CC1 (stereo partly specified)	.	/	.	.	.	?	/	/	/	/	/	/	/
COc1ccc(CNC(=O)CCSCc2cccc(Cl)c2)cc1	156.6[activator]	.	.	.	92	177.4[activator]	/	.	.	.	.	.	.
Cc1cc(C(=O)CSc2nnc(-c3cccnc3)n2-c2ccccc2F)c(C)n1C	6.8!	.	-0.8!	10.7!	.	5.0!	/	.	.	.	.	.	.
Cc1ccc(-n2cccc2/C=C2/C(=N)N3C(=NC2=O)SN=C3S(C)(=O)=O)cc1Cl	.	.	.	.	.	45	72	/	/	/	/	/	/
Cc1cc(C)c2c(CC(=O)NC(C)C)coc2c1	.	.	.	151.3[activator]	.	.	141.4	.	.	.	.	.	.
